In PubChem BioAssay (NCATS):
Inconclusive results are not listed. Active and inactive are the calls of the source. Calls follow the shape of the dose curve; as a rule, active = well fitted curve in the direction sought with a large enough effect; inconclusive = small, poorly fitted or top-dose-only effect, or another doubt; inactive = no such curve, though single readings can be large; an effect the other way counts as inactive or inconclusive.

How the values were obtained:
[1] = target: Calcium and integrin-binding protein 1 (Homo sapiens) (UniProt Q99828); test: Primary qHTS for Identification of Calcium Integrin Binding Protein 1 (CIB1) Competitor (AID 1508620); details: CIB1-GST / FITC-alphaIIb peptide fluorescence polarization; series mostly up to 57.7 µM;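 also: GST tagged CIB1 binding a fluorescein labelled alphaIIb integrin peptide tracer; top concentration of the series differs between compounds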
Chain of Calcium and integrin-binding protein 1 (Homo sapiens) (Q99828 whole entry, looked up): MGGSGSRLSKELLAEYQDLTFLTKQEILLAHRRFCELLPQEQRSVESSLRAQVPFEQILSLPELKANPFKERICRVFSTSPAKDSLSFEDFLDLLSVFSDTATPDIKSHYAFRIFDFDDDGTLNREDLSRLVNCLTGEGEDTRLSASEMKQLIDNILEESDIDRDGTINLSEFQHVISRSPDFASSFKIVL
How it was run: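 CIB1-GST (1 uM final) and compound incubated 15 min at room temperature before adding FITC-alphaIIb peptide tracer (100 nM final). Competition for binding read by fluorescence polarization (ex 480, em 540) after another 15 min at room temperature.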

[2] = Primary qHTS for inhibitors of nuclear receptor binding SET domain protein 2 (NSD2) in an isogenic RCH-ACV NSD2 p.E1099K mutant (9B) (AID 1645876); details: RCH-ACV NSD2 E1099K (9B) viability, CellTiter-Glo, 72 h; series mostly up to 44.9 µM; also: nearly all actives have a fitted effect of over 70% in size
[3] = Primary qHTS for inhibitors of nuclear receptor binding SET domain protein 2 (NSD2) in an RCH-ACV wild type WT cells (2C) (AID 1645877); details: RCH-ACV (leukaemia line) NSD2 WT (2C) viability, CellTiter-Glo, 72 h; series mostly up to 44.9 µM; also: nearly all actives have a fitted effect of over 70% in size
% is scaled to controls: 0 for no effect and ±100 for the full control effect.

COc1ccc(C2(O)c3ccccc3NC(=O)C2OC)cc1 (stereo unspecified)
inactive: Potency [1] | Potency [2] | Potency [3]

C[C@@H]1C[C@@H](O)[C@@]23CO[C@]2(CO)CCC[C@@H]3[C@@]12C[C@@H](c1ccoc1)OC2=O
inactive: Potency [1] | Potency [2] | Potency [3]

Cc1cn2cc(CC(=O)N3CCC4(CC3)CN(Cc3ccc(-n5nccn5)cc3Cl)C4)nc2s1
inactive: Potency [1] | Potency [2] | Potency [3]

COC(=O)C1=COC(OC2OC(CO)C(O)C(O)C2O)C2C(C)CC(=O)C12O (stereo unspecified)
inactive: Potency [1] | Potency [2] | Potency [3]

C/C=C(\C)C(=O)OC[C@H]1O[C@H](O[C@H]2O[C@H](CO)[C@@H](O)[C@H](O)[C@H]2O[C@@H]2O[C@H](CO)[C@@H](O)[C@H](O)[C@H]2O)[C@H](O[C@@H]2O[C@H](CO)[C@@H](O)[C@H](O)[C@H]2O)[C@@H](O)[C@@H]1O
inactive: Potency [1] | Potency [2] | Potency [3]

CC1CCC2(C)CCC3(C)C(=CCC4C5(C)CCC(O)C(C)(C(=O)O)C5CCC43C)C2C1C (stereo unspecified)
inactive: Potency [1] | Potency [2] | Potency [3]

CC1=C2C(=O)C=C(CO)C2[C@H]2OC(=O)[C@H](C)[C@@H]2[C@@H](OC(=O)Cc2ccc(O)cc2)C1 (stereo partly specified)
inactive: Potency [1] | Potency [2] | Potency [3]

O=C(/C=C/c1ccc(O)cc1)O[C@@H]1C[C@@](O)(C(=O)O)C[C@@H](O)[C@@H]1O
inactive: Potency [1] | Potency [2] | Potency [3]

OC[C@H]1O[C@@H](O[C@H]2[C@H](O)[C@@H](CO)O[C@@H](OCc3ccccc3)[C@@H]2O[C@@H]2OC[C@](O)(CO)[C@H]2O)[C@H](O)[C@@H](O)[C@@H]1O
inactive: Potency [1] | Potency [2] | Potency [3]

CC(C)C1NC(=O)C2CCCN2C1=O (stereo unspecified)
inactive: Potency [1] | Potency [2] | Potency [3]

CC1(C)CC[C@]2(C(=O)O[C@@H]3O[C@H](CO)[C@@H](O)[C@H](O)[C@H]3O)CC[C@]3(C)C(=CCC4[C@@]5(C)C[C@@H](O)[C@H](O)[C@@](C)(CO)C5[C@H](O)C[C@]43C)C2C1 (stereo partly specified)
inactive: Potency [1] | Potency [2] | Potency [3]

CC(C)=C1C[C@@]2(C)C(=CC1=O)CC[C@@H](O)[C@@H]2C
inactive: Potency [1] | Potency [2] | Potency [3]

COC(=O)C1=COC(O[C@@H]2O[C@H](CO)[C@@H](O)[C@H](O)[C@H]2O)[C@@H]2[C@@](C)(O)[C@@H](OC(=O)/C=C/c3ccccc3)C[C@]12O (stereo partly specified)
inactive: Potency [1] | Potency [2] | Potency [3]

CC1(C)CC[C@]2(C(=O)O[C@@H]3O[C@H](CO[C@@H]4O[C@H](CO)[C@@H](O)[C@H](O)[C@H]4O)[C@@H](O)[C@H](O[C@@H]4O[C@H](CO)[C@@H](O)[C@H](O)[C@H]4O)[C@H]3O)CC[C@]3(C)C(=CCC4[C@@]5(C)CC[C@H](O[C@@H]6OC[C@@H](O)[C@H](O)[C@H]6O)[C@@](C)(C(=O)O)C5CC[C@]43C)[C@@H]2C1 (stereo partly specified)
inactive: Potency [1] | activity change, negative = viability loss [2] 0.102% [at 9.23 µM] | outcome [3] inactive [at 9.23 µM]

C[C@H]1[C@H](C)CC[C@]2(C(=O)O)CC[C@]3(C)C(=CCC4[C@@]5(C)C[C@@H](O)[C@H](O)C(C)(C)C5CC[C@]43C)[C@H]12 (stereo partly specified)
inactive: Potency [1] | Potency [2] | Potency [3]

COC(=O)C1C(c2ccc(O)cc2)C(C(=O)O)C1c1ccc(O)cc1 (stereo unspecified)
inactive: Potency [1] | Potency [2] | Potency [3]

CC1(CO)CC(O)C2(C)CCC3(C)C(=CCC4C5(C=O)CCC(OC6OC(C(=O)O)C(O)C(O)C6OC6OC(C(=O)O)C(O)C(O)C6O)C(C)(C)C5CCC43C)C2C1 (stereo unspecified)
inactive: Potency [1] | activity change, negative = viability loss [2] -5.71% [at 9.23 µM] | activity change, negative = cell killing [3] -0.213% [at 9.23 µM]

CC(C)CC(=O)OC[C@@]1(O)C[C@@]23CC[C@H]4[C@@](C)(CCC[C@@]4(C)C(=O)O)[C@@H]2CC[C@@H]1C3
inactive: Potency [1] | Potency [2] | Potency [3]

CC1=C2CC(O)(C(C)(C)O)C(O[C@@H]3O[C@H](CO)[C@@H](O)[C@H](O)[C@H]3O)CC(C)C2CC1=O (stereo partly specified)
inactive: Potency [1] | Potency [2] | Potency [3]

COc1ccc(N2CCN(CCCNC(=O)Cn3c(=O)c4cccn4c4c(C)ccnc43)CC2)cc1
inactive: Potency [1] | Potency [2] | Potency [3]

CC1CC(=O)[C@]2(O)C(C(=O)OCCc3ccc(O)c(O)c3)=CO[C@@H](O[C@@H]3O[C@H](CO)[C@@H](O)[C@H](O)[C@H]3O)[C@H]12 (stereo partly specified)
inactive: Potency [1] | Potency [2] | Potency [3]

COc1cc([C@H]2OC[C@](O)(Cc3ccc(O[C@@H]4O[C@H](CO)[C@@H](O)[C@H](O)[C@H]4O)c(OC)c3)[C@@H]2CO)ccc1O
inactive: Potency [1] | Potency [2] | Potency [3]
